Data published in PubChem BioAssay (Tox21).
Values joined by “and” are separate entries in the source; they are usually repeats but may differ in a detail not shown here. Equal entries are not always repeated. Records with an inconclusive call do not appear. Entries that show only a call come without a potency. The source holds several records for some structures; these can differ, active in one and inactive in another. Active and inactive are the calls of the source. Unless noted, calls follow the shape of the dose curve; as a rule, active = well fitted curve in the direction sought with a large enough effect in the repeat runs; inconclusive = weak or mixed curves; inactive = no such curve, though single readings can be large; an effect the other way counts as inactive or inconclusive.

Experiments:
[1] = qHTS assay for small molecule agonists of the p53 signaling pathway (AID 651631; calls by dose curve; also: nearly all actives have a fitted effect of over 15% in size; also: potency is read from the fitted curve at half-maximal effect)
In short: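 Read-out is beta-lactamase FRET fluorescence measured 2 h after substrate addition at room temperature, in HCT-116 cells with a p53 response element-driven reporter exposed to compounds for 16 h at 37 °C.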

[2] = qHTS assay for small molecules that induce genotoxicity in human embryonic kidney cells expressing luciferase-tagged ATAD5 (AID 651632); also: nearly all actives have a fitted effect of over 15% in size
In short: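 Luminescent reporter readout, HEK293T ATAD5-luc line: 16 hr drug exposure (37C, 5% CO2) followed by Amplite, 30 min RT.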

[3] = qHTS assay for small molecule agonists of the p53 signaling pathway - cell viability (AID 651633; calls by dose curve; also: nearly all actives have a fitted effect of over 30% in size; also: potency is read from the fitted curve at half-maximal effect)
In short: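 Viability counter-read: CellTiter-Glo luminescence (30 min, room temperature) in the same p53RE-bla plates. These plates had been exposed to compounds for 16 h at 37 C.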

[4] = qHTS assay for small molecules that induce genotoxicity in human embryonic kidney cells expressing luciferase-tagged ATAD5 - cell viability (AID 651634; calls by dose curve; also: nearly all actives have a fitted effect of over 25% in size; also: potency is read from the fitted curve at half-maximal effect)
In short: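 Viability read: CellTiter-Fluor fluorescence, 30 min at 37C. Cells: HEK293T, luciferase-tagged ATAD5. Exposure: 15.5 hr, 37C, 5% CO2, compound or DMSO vehicle.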

[5] = qHTS assay to test for compound auto fluorescence at 590 nm (red) in HepG2 cells (AID 720674)
In short: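 Red autofluorescence (Ex/Em 540/590 nm, Rose Bengal sodium equivalents) was measured in HepG2 cells, 2,000 per well in MEM plus 10% FBS, plated overnight at 37 C. Readings were taken 1 hr after adding 23 nL compound or DMSO, at 37 C and 5% CO2.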

[6] = qHTS assay to test for compound auto fluorescence at 535 nm (green) in HepG2 cells (AID 720675); also: potency is read from the fitted curve at half-maximal effect
[7] = qHTS assay to test for compound auto fluorescence at 590 nm (red) in HEK293 cells (AID 720679)
In short: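 HEK293 cells (2,000/well, medium with 10% dialyzed FBS) attached for 4-5 hr at 37C, received 23 nL compound and were incubated overnight at 37C, 5% CO2. Red fluorescence was then read at 540/590nm Ex/Em, referenced to Rose Bengal sodium.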

[8] = qHTS assay for small molecule disruptors of the mitochondrial membrane potential (AID 720635); also: potency is read from the fitted curve at half-maximal effect
In short: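 Mitochondrial membrane potential tracked with Mito-MPS dye, red aggregates (ex 540/em 590 nm) against green monomers (ex 490/em 535 nm). Compound treatment 1 hr at 37C, dye 30 min in HepG2.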

[9] = qHTS assay to test for compound auto fluorescence at 460 nm (blue) in HEK293 cells (AID 720678); also: potency is read from the fitted curve at half-maximal effect
In short: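 HEK293 cells (2,000 per well, medium with 10% dialyzed FBS) attached for 4-5 hr at 37C, then received compound and stood overnight at 37C, 5% CO2. Blue fluorescence was read at Ex/Em 405/460 nm and expressed relative to triamterene.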

[10] = qHTS assay for small molecule disruptors of the mitochondrial membrane potential - cell viability (AID 720634; calls by dose curve; also: nearly all actives have a fitted effect of over 20% in size; also: potency is read from the fitted curve at half-maximal effect)
In short: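 HepG2, 1 hr compound, 37 C. ATP luminescence via CellTiter-Glo, 30 min RT, same well as m-MPI.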
Tags tell the direction and shape of the fitted curve or compound fluorescence and quenching.

Q: Which results are given for `CC(=O)Oc1ccc(C2(c3ccc(OC(C)=O)cc3)C(=O)Nc3ccccc32)cc1`?
A: Potency [1]: 211 nM (active) and 237 nM (active); Potency [2]: inactive; Potency [3]: 150 nM (active) and 266 nM (active); Potency [4]: inactive; Potency [5]: inactive; Potency [6]: inactive; Potency [7]: inactive

Q: For `O=S(=O)(O)CCCN1CCOCC1`, which Potency [1] is on record?
A: inactive

Q: What about the Potency [2] of the same compound?
A: inactive

Q: And the Potency [3]?
A: inactive

Q: What about the Potency [4] of the same compound?
A: inactive

Q: And the Potency [8]?
A: inactive

Q: What about the Potency [6] of the same compound?
A: inactive

Q: What about the Potency [9] of the same compound?
A: inactive

Q: What about the Potency [7] of the same compound?
A: inactive

Q: Which Potency [1] does the source give for `Nc1ccc2cc3ccc(N)cc3nc2c1` here?
A: 3.35 µM (active) and 3.06 µM (active)

Q: What about the Potency [2] of the same compound?
A: inactive

Q: What about the Potency [3] of the same compound?
A: inactive

Q: What about the Potency [8] of the same compound?
A: 2.66 µM (active) and 1.22 µM (active)

Q: And the Potency [5]?
A: inactive

Q: What about the Potency [6] of the same compound?
A: 12.6 µM (active)

Q: What about the Potency [9] of the same compound?
A: 12.6 µM [fluorescent] (active)

Q: And the Potency [7]?
A: inactive

Q: With `NCCCCCCNCCCCCCN` as the compound, how does the Potency [2] read?
A: inactive

Q: And the Potency [3]?
A: inactive

Q: And the Potency [4]?
A: inactive

Q: And the Potency [10]?
A: inactive

Q: What about the Potency [8] of the same compound?
A: inactive

Q: And the Potency [5]?
A: inactive

Q: What about the Potency [6] of the same compound?
A: inactive

Q: And the Potency [7]?
A: inactive

Q: What does the source list for `O=C(Nc1ccc(Cl)c(Cl)c1)c1cc(Cl)cc(Cl)c1O`?
A: Potency [1]: 3.06 µM (active); Potency [2]: inactive; Potency [3]: 0.273 µM (active); Potency [4]: 4.86 µM (active); Potency [8]: 0.137 µM (active); Potency [5]: inactive; Potency [6]: inactive; Potency [9]: inactive; Potency [7]: inactive

Q: For `O=C(c1ccccc1)c1cc(Cl)ccc1O`, which Potency [1] is on record?
A: inactive

Q: What about the Potency [2] of the same compound?
A: inactive

Q: And the Potency [3]?
A: inactive

Q: And the Potency [4]?
A: inactive

Q: What about the Potency [8] of the same compound?
A: 25.9 µM (active)

Q: What about the Potency [5] of the same compound?
A: inactive

Q: And the Potency [6]?
A: inactive

Q: And the Potency [9]?
A: inactive

Q: And the Potency [7]?
A: inactive

Q: Which Potency [2] does the source give for `CCOC(=O)[C@@](C)(N)Cc1ccc(O)c(O)c1` here?
A: inactive

Q: What about the Potency [3] of the same compound?
A: inactive

Q: And the Potency [4]?
A: inactive

Q: What about the Potency [10] of the same compound?
A: inactive

Q: And the Potency [8]?
A: inactive

Q: What about the fluorescence, relative to Rose Bengal [5] of the same compound?
A: -0.208% [at 18.6 µM] (inactive)

Q: And the fluorescence, % of fluorescein control [6]?
A: -0.17% [at 18.6 µM] (inactive)

Q: And the fluorescence, % of triamterene [9]?
A: 0.197% [at 18.6 µM] (inactive)

Q: What about the fluorescence, % of fluorescent control [7] of the same compound?
A: 0.559% [at 18.6 µM] (inactive)

Q: Which results are given for `CCCC(CC)CCCCCCCN` (configuration not stated)?
A: Potency [1]: inactive; Potency [2]: inactive; Potency [3]: inactive; Potency [10]: inactive; Potency [5]: inactive; Potency [6]: inactive; Potency [9]: inactive; Potency [7]: inactive

Q: What does the source list for `CCCCCCCCCCCCOC(=O)c1cc(O)c(O)c(O)c1`?
A: Potency [1]: 68.3 µM (active) and 61.1 µM (active); Potency [3]: 48.3 µM (active) and 48.6 µM (active); Potency [4]: 60.9 µM (active) and 13.7 µM (active); Potency [10]: 60.9 µM (active) and 54.5 µM (active); Potency [8]: 3.05 µM (active) and 4.33 µM (active); Potency [5]: inactive; Potency [6]: inactive; Potency [9]: inactive; Potency [7]: inactive

Q: Which results are given for `CCCCC(CC)COC(=O)c1ccc(O)cc1` (configuration not stated)?
A: Potency [2]: inactive; Potency [3]: 54.3 µM (active); Potency [4]: inactive; Potency [10]: 8.6 µM (active) and 24.3 µM (active); Potency [8]: 5.43 µM (active) and 6.11 µM (active); Potency [5]: inactive; Potency [6]: inactive; Potency [9]: inactive; Potency [7]: inactive

Q: What does the source list for `CO[C@H]1C=CO[C@@]2(C)Oc3c(C)c(O)c4c(O)c(cc(O)c4c3C2=O)NC(=O)/C(C)=C\C=C/[C@H](C)[C@H](O)[C@@H](C)[C@@H](O)[C@@H](C)[C@H](OC(C)=O)[C@@H]1C`?
A: Potency [1]: inactive; Potency [2]: inactive; Potency [3]: inactive; Potency [4]: inactive; Potency [5]: inactive; Potency [6]: inactive; Potency [9]: inactive

Q: For `CCN(CC)CCNc1ccc(CO)c2sc3ccccc3c(=O)c12`, which Potency [1] is on record?
A: 5.96 µM (active)

Q: And the Potency [2]?
A: inactive

Q: What about the Potency [4] of the same compound?
A: 23.7 µM (active)

Q: What about the Potency [10] of the same compound?
A: inactive

Q: What about the Potency [5] of the same compound?
A: inactive

Q: What about the Potency [6] of the same compound?
A: inactive

Q: What about the Potency [9] of the same compound?
A: inactive

Q: And the Potency [7]?
A: inactive

Q: Which Potency [1] does the source give for `O=C(NO)c1ccccc1` here?
A: 65.3 µM (active)

Q: And the Potency [4]?
A: inactive

Q: What about the Potency [10] of the same compound?
A: inactive

Q: What about the Potency [5] of the same compound?
A: inactive

Q: And the Potency [6]?
A: inactive

Q: What about the Potency [9] of the same compound?
A: inactive

Q: Which Potency [2] does the source give for `CCCCCCCOC(=O)c1ccc(O)cc1` here?
A: inactive

Q: And the Potency [3]?
A: inactive and 61.1 µM (active)

Q: And the Potency [4]?
A: inactive

Q: What about the Potency [10] of the same compound?
A: 27.3 µM (active)

Q: And the Potency [8]?
A: 8.64 µM (active) and 8.63 µM (active)

Q: What about the Potency [5] of the same compound?
A: inactive

Q: What about the Potency [6] of the same compound?
A: inactive

Q: And the Potency [9]?
A: inactive

Q: And the Potency [7]?
A: inactive

Q: With `CCC(C)c1cc([N+](=O)[O-])cc([N+](=O)[O-])c1OC(=O)OC(C)C` (configuration not stated) as the compound, how does the Potency [1] read?
A: 30.6 µM (active)

Q: What about the Potency [2] of the same compound?
A: inactive

Q: And the Potency [4]?
A: 61.1 µM (active)

Q: What about the Potency [10] of the same compound?
A: 21.7 µM (active)

Q: What about the Potency [8] of the same compound?
A: 3.06 µM (active)

Q: What about the Potency [5] of the same compound?
A: inactive

Q: What about the Potency [6] of the same compound?
A: inactive

Q: And the Potency [9]?
A: inactive

Q: And the Potency [7]?
A: inactive

Q: What does the source list for `CCCSS/C(CCO)=C(\C)N(C=O)Cc1cnc(C)nc1N`?
A: Potency [2]: inactive; Potency [3]: inactive; Potency [4]: inactive; Potency [10]: inactive; Potency [8]: inactive; Potency [5]: inactive; Potency [6]: inactive; Potency [7]: inactive

Q: For `CCCCCCCCCC(=O)N(C)C`, which Potency [1] is on record?
A: inactive

Q: What about the Potency [2] of the same compound?
A: inactive

Q: And the Potency [3]?
A: inactive

Q: What about the Potency [4] of the same compound?
A: inactive

Q: And the Potency [5]?
A: inactive

Q: And the Potency [6]?
A: inactive

Q: And the Potency [9]?
A: inactive

Q: What about the Potency [7] of the same compound?
A: inactive

Q: Which results are given for `Cc1ccc(N)cc1O`?
A: Potency [2]: inactive; Potency [3]: inactive; Potency [4]: inactive; Potency [10]: inactive; Potency [8]: 17.2 µM (active); Potency [5]: inactive; Potency [6]: inactive; Potency [7]: inactive

Q: With `C=C(C)C(=O)OCCC[Si](Cl)(Cl)Cl` as the compound, how does the Potency [1] read?
A: inactive

Q: And the Potency [2]?
A: inactive

Q: What about the Potency [3] of the same compound?
A: inactive

Q: What about the Potency [4] of the same compound?
A: inactive

Q: What about the Potency [8] of the same compound?
A: 61.7 µM (active)

Q: What about the Potency [5] of the same compound?
A: inactive

Q: And the Potency [9]?
A: inactive

Q: What about the Potency [7] of the same compound?
A: inactive

Q: For `[O]=[Zr]`, which Potency [1] is on record?
A: inactive

Q: And the Potency [2]?
A: inactive

Q: What about the Potency [3] of the same compound?
A: inactive

Q: What about the Potency [4] of the same compound?
A: inactive

Q: What about the Potency [5] of the same compound?
A: inactive

Q: For `Cc1c(C(=O)O)cccc1[N+](=O)[O-]`, which Potency [1] is on record?
A: inactive

Q: And the Potency [2]?
A: inactive

Q: What about the Potency [3] of the same compound?
A: inactive

Q: What about the Potency [4] of the same compound?
A: inactive

Q: What about the Potency [8] of the same compound?
A: inactive

Q: And the Potency [5]?
A: inactive

Q: What about the Potency [6] of the same compound?
A: inactive

Q: What about the Potency [9] of the same compound?
A: inactive

Q: Which Potency [1] does the source give for `Clc1ccc(C(c2ccccc2Cl)C(Cl)Cl)cc1` (configuration not stated) here?
A: 68.6 µM (active)

Q: What about the Potency [3] of the same compound?
A: 23.7 µM (active)

Q: And the Potency [4]?
A: inactive

Q: And the Potency [10]?
A: inactive

Q: What about the Potency [8] of the same compound?
A: 13.3 µM (active) and 27.3 µM (active)

Q: And the Potency [9]?
A: inactive

Q: And the Potency [7]?
A: inactive

Q: Which results are given for `CNC(=O)c1cc(Oc2ccc(NC(=O)Nc3ccc(Cl)c(C(F)(F)F)c3)cc2)ccn1`?
A: Potency [1]: 5.96 µM (active); Potency [2]: inactive; Potency [3]: 5.96 µM (active); Potency [4]: 16.8 µM (active); Potency [9]: inactive; Potency [7]: inactive

Q: What does the source list for `CCCCCCCCCCOCC(O)CN` (configuration not stated)?
A: Potency [1]: 33.5 µM (active); Potency [2]: inactive; Potency [3]: 29.8 µM (active); Potency [5]: inactive; Potency [6]: inactive; Potency [9]: inactive
